Drawing on PubChem BioAssay (NCI), this text covers growth inhibition for eight compounds.

Compounds without any hit were thinned out: in the full panel of roughly 79,000, 15% have a hit. A number with no mark means an inactive call. The source made the active and inactive calls. Rule as the data show it: active = growth inhibition above about 70%; inactive = the rest.

This assay can be described thus: NCI Yeast Anticancer Drug Screen. Data for the mlh1 strain (AID 171).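 Also: 0% = growth of vehicle-treated control cultures of the same strain.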 As to conditions: S. cerevisiae mlh1 strain growth inhibition, stronger effect = higher value. The method, then: Growth inhibition of yeast strains with defined genetic alterations is measured as a screen for potential anti-cancer activity. Selected strains with alterations in DNA damage repair or cell cycle control were exposed to compounds and growth inhibition was measured relative to vehicle treated controls. The strain used in this assay is mlh1

As to `Cc1ccc(Sc2ccccc2N)cc1`, the growth inhibition (at 1.2 µM) was 5%; the growth inhibition (at 3.7 µM) was -6%; the growth inhibition (at 11.0 µM) was 14%; the growth inhibition (at 33.0 µM) was 57%; the growth inhibition (at 100.0 µM) is 98% (active).
Turning to `CCOC(=O)CC1(C(=O)OCC)c2[nH]c3ccccc3c2CCN1Cc1ccccc1` (stereo not given), the growth inhibition runs as follows: (at 1.2 µM) -4%; (at 3.7 µM) -3%; (at 11.0 µM) -2%; (at 33.0 µM) 11%; (at 100.0 µM) 45%.
With `O=C(CC(=O)n1nc(-c2ccccc2)c(N=Nc2ccc(Cl)cc2)c1-c1ccccc1)Nc1cccc(Cl)c1`, the growth inhibition is -5% (at 1.2 µM); -2% (at 3.7 µM); -2% (at 11.0 µM); -4% (at 33.0 µM); -6% (at 100.0 µM).
Regarding `N#CNC(N)=Nc1cc2ccccc2c2ccccc12`, the growth inhibition was 31% (at 1.2 µM); 50% (at 3.7 µM); 78% (active) (at 11.0 µM); 92% (active) (at 33.0 µM); 91% (active) (at 100.0 µM).
As for `O=C(c1ccc([N+](=O)[O-])cc1)C1N=NCC1c1ccccc1` (stereo not given), the growth inhibition (at 1.2 µM) was -1%; the growth inhibition (at 3.7 µM) was 0%; the growth inhibition (at 11.0 µM) was 3%; the growth inhibition (at 33.0 µM) is 5%; the growth inhibition (at 100.0 µM) was 64%.
On to `CC(=O)ON=C1C=CC(=C(C#N)c2ccc(Cl)cc2)C=C1`, for which the growth inhibition was 4% (at 1.2 µM); 3% (at 3.7 µM); 9% (at 11.0 µM); 38% (at 33.0 µM); 74% (active) (at 100.0 µM).
Take `COc1cccc(/C=N/C(/N=C/c2cccc(OC)c2O)c2cccc(OC)c2O)c1O`: the growth inhibition (at 1.2 µM) is 0%; the growth inhibition (at 3.7 µM) was 2%; the growth inhibition (at 11.0 µM) is 7%; the growth inhibition (at 33.0 µM) was 33%; the growth inhibition (at 100.0 µM) is 97% (active).
With `O=[N+]([O-])c1cccc2nc3ccccc3c(NCCCn3ccnc3[N+](=O)[O-])c12`, the growth inhibition is, setting by setting: (at 1.2 µM) 17%; (at 3.7 µM) 33%; (at 11.0 µM) 47%; (at 33.0 µM) 75% (active); (at 100.0 µM) 92% (active).
